The record followed here is publication PMC7862700, “An all-to-all approach to the identification of sequence-specific readers for epigenetic DNA modifications on cytosine”.

Assay in all cases: DAPPL (digital affinity profiling via proximity ligation, sequencing); 10 mM Tris-HCl pH 7.5, 50 mM NaCl, 1 mM DTT, 4% glycerol, room temperature, 30 min; GST-TFs on glutathione beads, 16-mer random dsDNA library, 0.1% formaldehyde crosslink after washing; high values mean tight binding
Assay [1] addresses T1, FLI1 (Homo sapiens, UniProt Q01543 1-452).
T1 sequence: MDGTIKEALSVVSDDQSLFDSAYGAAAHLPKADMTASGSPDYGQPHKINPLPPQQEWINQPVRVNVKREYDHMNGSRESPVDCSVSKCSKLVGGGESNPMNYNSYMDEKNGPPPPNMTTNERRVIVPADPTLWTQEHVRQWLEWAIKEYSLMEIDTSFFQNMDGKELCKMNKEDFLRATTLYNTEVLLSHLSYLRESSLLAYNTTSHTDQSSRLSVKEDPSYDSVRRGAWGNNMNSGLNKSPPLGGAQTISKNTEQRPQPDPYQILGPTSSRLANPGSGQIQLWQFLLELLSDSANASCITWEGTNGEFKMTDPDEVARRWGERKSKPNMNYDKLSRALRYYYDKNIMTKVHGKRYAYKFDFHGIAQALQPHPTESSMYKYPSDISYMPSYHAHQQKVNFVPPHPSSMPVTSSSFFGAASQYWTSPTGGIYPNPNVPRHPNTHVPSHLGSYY
The note with it: protein: recombinant; tags: N-terminal GST; dsDNA, one strand shown. The gist of the method:
(§1)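 Binding signal is each hexamer's read frequency for a factor divided by its frequency in the tag-only sample. The factors were GST-fused human transcription factors from yeast, captured on glutathione beads, DNA-barcoded and pooled with that sample. Pools were incubated with 200 nmole of a random double-stranded 16-mer DNA library in Tris/NaCl/DTT/glycerol buffer at room temperature for 30 min, then washed, crosslinked with 0.1% formaldehyde, proximity-ligated with BsaI/T4 ligase (1 h, 37 °C), PCR-amplified and sequenced on an Illumina NextSeq500.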

Assay [2] addresses T2, ELK1 (Homo sapiens, UniProt P19419 1-428).
T2 sequence: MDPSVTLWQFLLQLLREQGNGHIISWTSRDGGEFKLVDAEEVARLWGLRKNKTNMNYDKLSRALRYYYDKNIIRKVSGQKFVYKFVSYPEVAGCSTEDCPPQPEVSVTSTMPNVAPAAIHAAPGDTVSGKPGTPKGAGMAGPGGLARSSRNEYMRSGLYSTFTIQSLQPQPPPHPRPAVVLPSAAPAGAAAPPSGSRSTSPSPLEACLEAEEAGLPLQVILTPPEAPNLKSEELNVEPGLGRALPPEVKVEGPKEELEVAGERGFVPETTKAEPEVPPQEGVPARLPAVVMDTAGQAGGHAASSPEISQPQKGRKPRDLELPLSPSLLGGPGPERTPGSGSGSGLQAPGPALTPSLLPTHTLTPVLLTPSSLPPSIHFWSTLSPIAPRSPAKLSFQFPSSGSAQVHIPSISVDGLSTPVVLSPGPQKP
The note with it: protein: recombinant; tags: N-terminal GST; dsDNA, one strand shown. A digest of the protocol:
as §1

The target of assay [3] is T3, GABPA (Homo sapiens, UniProt Q06546 1-454).
T3 sequence: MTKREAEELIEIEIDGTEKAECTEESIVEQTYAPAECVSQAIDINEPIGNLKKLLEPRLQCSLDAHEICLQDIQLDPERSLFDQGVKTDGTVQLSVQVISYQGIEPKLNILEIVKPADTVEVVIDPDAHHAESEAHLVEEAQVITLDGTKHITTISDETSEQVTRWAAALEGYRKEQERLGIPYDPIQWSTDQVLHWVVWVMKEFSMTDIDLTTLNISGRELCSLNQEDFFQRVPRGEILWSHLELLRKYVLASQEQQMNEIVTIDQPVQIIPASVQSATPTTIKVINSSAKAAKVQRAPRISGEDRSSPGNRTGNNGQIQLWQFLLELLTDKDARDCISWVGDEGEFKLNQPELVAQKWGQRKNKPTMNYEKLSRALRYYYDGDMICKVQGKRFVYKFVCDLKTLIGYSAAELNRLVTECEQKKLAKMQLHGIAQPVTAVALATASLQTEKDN
The note with it: protein: recombinant; tags: N-terminal GST; dsDNA, one strand shown. The gist of the method:
as §1

The target in assay [4] is T4, ERG (Homo sapiens, UniProt P11308 1-479).
T4 sequence: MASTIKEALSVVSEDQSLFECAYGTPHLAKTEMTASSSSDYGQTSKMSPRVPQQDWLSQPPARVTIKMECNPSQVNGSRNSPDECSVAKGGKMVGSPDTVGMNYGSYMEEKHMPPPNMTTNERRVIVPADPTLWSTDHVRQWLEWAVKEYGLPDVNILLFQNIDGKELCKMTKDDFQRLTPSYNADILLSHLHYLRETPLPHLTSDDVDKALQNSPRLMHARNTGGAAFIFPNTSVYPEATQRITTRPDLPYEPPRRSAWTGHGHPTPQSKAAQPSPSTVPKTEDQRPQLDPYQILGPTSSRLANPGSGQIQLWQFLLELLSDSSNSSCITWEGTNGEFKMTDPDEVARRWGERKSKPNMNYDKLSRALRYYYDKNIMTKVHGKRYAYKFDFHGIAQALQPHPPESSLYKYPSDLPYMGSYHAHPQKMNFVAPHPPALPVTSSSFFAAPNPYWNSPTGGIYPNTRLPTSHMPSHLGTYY
The note with it: protein: recombinant; tags: N-terminal GST; dsDNA, one strand shown. A digest of the protocol: as §1

Assay [5] addresses ELF1 (Homo sapiens, UniProt P32519 1-619). The note with it: protein: recombinant; tags: N-terminal GST; dsDNA, one strand shown. A digest of the protocol:
as §1

Assay [6] concerns the target T5, EHF (Homo sapiens, UniProt Q9NZC4 1-300).
T5 sequence: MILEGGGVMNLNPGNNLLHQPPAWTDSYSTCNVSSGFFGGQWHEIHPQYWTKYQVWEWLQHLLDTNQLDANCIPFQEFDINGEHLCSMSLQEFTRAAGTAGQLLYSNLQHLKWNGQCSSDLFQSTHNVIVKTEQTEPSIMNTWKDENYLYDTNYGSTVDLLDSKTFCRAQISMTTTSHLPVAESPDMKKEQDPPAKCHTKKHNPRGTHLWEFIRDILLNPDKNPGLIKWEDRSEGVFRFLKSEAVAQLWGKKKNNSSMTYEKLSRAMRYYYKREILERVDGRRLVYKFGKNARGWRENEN
Particulars: protein: recombinant; tags: N-terminal GST; dsDNA, one strand shown. A digest of the protocol:
as §1

Assay [7] deals with SPI1 (Homo sapiens, UniProt P17947 1-270). The note with it: protein: recombinant; tags: N-terminal GST; dsDNA, one strand shown. A digest of the protocol:
as §1

The target of assay [8] is SPIB (Homo sapiens, UniProt Q01892 1-262). The note with it: protein: recombinant; tags: N-terminal GST; dsDNA, one strand shown. A digest of the protocol: as §1
Chain of SPIB (Q01892 whole entry): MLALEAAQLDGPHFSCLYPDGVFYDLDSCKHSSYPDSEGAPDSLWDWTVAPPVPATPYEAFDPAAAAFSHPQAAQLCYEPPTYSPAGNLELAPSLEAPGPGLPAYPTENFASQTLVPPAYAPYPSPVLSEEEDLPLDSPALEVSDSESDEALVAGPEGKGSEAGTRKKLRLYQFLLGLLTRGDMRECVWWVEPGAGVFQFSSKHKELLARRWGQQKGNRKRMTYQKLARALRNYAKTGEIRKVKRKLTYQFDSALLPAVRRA
Assay [9] concerns the target T6, ELK3 (Homo sapiens, UniProt P41970 1-407).
T6 sequence: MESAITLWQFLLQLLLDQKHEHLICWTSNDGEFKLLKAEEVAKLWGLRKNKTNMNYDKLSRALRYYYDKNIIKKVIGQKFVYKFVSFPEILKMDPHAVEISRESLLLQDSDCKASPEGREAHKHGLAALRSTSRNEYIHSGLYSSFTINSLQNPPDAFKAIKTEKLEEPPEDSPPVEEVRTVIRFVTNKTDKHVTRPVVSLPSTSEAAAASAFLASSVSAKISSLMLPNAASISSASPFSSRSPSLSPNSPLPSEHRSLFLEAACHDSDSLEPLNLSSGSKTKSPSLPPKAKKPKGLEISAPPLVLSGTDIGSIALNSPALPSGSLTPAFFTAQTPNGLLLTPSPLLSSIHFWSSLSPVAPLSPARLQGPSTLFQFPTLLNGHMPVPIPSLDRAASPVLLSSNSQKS
The note with it: protein: recombinant; tags: N-terminal GST; dsDNA, one strand shown. A digest of the protocol: as §1

In assay [10] the target is T7, FEV (Homo sapiens, UniProt Q99581 1-238).
T7 sequence: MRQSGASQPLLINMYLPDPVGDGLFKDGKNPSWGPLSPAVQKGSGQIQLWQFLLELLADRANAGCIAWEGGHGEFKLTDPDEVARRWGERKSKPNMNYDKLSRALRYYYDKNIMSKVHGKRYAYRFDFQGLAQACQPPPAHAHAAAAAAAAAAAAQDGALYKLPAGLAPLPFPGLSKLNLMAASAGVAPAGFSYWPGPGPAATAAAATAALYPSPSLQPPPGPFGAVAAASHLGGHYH
Particulars: protein: recombinant; tags: N-terminal GST; dsDNA, one strand shown. A digest of the protocol: as §1

Assay [11] concerns the target ETV5 (Homo sapiens, UniProt P41161 1-510). Particulars: protein: recombinant; tags: N-terminal GST; dsDNA, one strand shown. The gist of the method:
as §1

Assay [12] has as its target HSF1 (Homo sapiens, UniProt Q00613 1-529). The note with it: protein: recombinant; tags: N-terminal GST; chain copies: 3; dsDNA, one strand shown. A digest of the protocol:
as §1

For assay [13], the target named is T8, SPIC (Homo sapiens, UniProt Q8N5J4 1-248).
T8 sequence: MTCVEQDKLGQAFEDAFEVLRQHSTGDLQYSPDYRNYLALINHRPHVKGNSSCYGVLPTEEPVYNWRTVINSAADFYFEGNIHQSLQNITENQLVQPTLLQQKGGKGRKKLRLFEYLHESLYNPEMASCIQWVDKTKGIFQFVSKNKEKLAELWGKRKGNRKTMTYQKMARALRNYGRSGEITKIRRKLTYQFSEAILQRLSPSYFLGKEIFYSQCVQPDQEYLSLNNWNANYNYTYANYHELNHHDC
Particulars: protein: recombinant; tags: N-terminal GST; dsDNA, one strand shown. A digest of the protocol:
as §1

The target of assay [14] is ELF4 (Homo sapiens, UniProt Q99607 1-663). Particulars: protein: recombinant; tags: N-terminal GST; dsDNA, one strand shown. The gist of the method: as §1
Chain of ELF4 (Q99607 whole entry): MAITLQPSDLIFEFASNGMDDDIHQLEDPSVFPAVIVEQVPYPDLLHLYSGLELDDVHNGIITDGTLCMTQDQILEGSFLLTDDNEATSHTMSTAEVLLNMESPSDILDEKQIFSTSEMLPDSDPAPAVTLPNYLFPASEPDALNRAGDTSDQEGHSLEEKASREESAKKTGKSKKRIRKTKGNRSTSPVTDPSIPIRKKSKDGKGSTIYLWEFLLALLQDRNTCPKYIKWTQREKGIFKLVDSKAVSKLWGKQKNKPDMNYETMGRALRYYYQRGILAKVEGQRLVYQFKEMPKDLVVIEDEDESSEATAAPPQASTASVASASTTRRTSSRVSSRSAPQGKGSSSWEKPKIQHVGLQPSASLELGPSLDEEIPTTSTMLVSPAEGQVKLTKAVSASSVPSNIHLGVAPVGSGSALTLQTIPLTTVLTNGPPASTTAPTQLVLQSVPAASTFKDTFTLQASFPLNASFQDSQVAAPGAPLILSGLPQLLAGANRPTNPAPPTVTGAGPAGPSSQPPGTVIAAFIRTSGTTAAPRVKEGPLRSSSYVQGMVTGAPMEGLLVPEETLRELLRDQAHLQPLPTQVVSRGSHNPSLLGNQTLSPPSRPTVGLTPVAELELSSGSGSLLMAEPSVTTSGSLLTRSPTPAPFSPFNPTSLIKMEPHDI
Assay [15] has as its target T9, ELK4 (Homo sapiens, UniProt P28324-2 1-405).
T9 sequence: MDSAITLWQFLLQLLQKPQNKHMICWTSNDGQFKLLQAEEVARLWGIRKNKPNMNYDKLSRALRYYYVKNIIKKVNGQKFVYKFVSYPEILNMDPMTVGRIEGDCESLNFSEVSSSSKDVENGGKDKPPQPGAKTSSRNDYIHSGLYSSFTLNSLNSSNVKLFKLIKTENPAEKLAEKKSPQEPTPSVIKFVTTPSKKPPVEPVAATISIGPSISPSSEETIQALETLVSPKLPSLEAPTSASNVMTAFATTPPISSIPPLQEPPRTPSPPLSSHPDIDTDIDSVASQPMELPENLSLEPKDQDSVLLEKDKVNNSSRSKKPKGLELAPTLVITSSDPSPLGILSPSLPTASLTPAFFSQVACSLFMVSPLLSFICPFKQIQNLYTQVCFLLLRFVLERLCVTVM
The note with it: protein: recombinant; tags: N-terminal GST; dsDNA, one strand shown. A digest of the protocol:
as §1

For assay [16], the target named is T10, ETV2 (Homo sapiens, UniProt O00321 1-342).
T10 sequence: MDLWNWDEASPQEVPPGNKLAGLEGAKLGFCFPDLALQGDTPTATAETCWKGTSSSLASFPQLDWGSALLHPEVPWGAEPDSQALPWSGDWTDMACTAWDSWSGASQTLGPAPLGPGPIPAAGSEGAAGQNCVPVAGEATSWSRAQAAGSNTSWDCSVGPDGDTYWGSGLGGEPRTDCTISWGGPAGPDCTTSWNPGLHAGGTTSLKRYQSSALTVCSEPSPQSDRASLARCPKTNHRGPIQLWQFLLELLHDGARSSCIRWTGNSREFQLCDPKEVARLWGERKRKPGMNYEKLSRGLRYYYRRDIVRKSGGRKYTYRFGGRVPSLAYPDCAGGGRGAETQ
The note with it: protein: recombinant; tags: N-terminal GST; dsDNA, one strand shown. A digest of the protocol: as §1

For assay [17], the target named is T11, ELF3 (Homo sapiens, UniProt P78545 1-371).
T11 sequence: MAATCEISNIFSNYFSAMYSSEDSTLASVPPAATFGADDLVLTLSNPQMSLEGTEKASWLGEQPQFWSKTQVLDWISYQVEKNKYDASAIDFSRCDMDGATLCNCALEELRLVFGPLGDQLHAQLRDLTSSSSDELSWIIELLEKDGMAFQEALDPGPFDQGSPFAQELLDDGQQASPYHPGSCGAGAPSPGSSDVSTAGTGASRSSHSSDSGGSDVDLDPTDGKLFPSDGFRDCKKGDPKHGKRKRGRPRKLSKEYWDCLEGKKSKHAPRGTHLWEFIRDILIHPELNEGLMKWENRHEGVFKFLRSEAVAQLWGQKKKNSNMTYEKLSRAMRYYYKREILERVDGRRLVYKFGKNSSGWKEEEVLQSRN
Particulars: protein: recombinant; tags: N-terminal GST; dsDNA, one strand shown. A digest of the protocol: as §1

Assay [18] deals with CRX (Homo sapiens, UniProt O43186 1-299). The note with it: protein: recombinant; tags: N-terminal GST; dsDNA, one strand shown. A digest of the protocol:
as §1

In assay [19] the target is ETV1 (Homo sapiens, UniProt P50549 1-477). Particulars: protein: recombinant; tags: N-terminal GST; dsDNA, one strand shown. A digest of the protocol:
as §1

Chain of CRX (O43186 whole entry): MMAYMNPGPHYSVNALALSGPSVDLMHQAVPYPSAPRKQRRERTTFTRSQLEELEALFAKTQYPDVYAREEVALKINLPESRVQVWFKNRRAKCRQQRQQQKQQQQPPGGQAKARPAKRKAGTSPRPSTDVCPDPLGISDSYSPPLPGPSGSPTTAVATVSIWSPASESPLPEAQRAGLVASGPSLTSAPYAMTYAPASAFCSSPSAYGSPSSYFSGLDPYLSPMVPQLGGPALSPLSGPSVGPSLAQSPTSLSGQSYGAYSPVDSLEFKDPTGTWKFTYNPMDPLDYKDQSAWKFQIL
Chain of ETV1 (P50549 whole entry): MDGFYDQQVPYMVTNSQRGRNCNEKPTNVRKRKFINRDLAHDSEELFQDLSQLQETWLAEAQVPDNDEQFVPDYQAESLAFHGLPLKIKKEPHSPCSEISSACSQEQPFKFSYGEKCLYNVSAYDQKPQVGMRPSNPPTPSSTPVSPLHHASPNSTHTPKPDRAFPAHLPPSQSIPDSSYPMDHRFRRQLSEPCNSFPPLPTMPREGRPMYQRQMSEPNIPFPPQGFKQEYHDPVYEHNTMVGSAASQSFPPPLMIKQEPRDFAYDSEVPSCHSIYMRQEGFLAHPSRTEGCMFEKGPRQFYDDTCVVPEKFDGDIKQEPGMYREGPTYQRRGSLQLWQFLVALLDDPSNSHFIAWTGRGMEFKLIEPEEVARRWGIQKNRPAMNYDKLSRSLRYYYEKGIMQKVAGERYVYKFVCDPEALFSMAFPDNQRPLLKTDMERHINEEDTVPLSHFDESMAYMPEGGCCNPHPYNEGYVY
Chain of ETV5 (P41161 whole entry): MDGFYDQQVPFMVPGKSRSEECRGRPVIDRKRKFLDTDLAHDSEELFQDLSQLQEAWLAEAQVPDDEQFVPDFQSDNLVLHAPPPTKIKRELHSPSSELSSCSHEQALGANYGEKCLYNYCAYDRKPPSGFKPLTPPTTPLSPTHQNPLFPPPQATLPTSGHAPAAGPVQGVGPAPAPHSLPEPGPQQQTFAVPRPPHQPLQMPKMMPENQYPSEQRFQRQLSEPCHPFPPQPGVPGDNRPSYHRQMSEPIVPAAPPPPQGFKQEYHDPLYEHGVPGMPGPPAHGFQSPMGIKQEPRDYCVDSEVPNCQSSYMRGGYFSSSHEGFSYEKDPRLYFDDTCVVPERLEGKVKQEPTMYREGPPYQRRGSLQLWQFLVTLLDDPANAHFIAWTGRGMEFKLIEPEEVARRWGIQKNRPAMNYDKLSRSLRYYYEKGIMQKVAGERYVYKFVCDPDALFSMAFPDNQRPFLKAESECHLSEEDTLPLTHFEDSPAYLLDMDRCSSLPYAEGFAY
Chain of ELF1 (P32519 whole entry): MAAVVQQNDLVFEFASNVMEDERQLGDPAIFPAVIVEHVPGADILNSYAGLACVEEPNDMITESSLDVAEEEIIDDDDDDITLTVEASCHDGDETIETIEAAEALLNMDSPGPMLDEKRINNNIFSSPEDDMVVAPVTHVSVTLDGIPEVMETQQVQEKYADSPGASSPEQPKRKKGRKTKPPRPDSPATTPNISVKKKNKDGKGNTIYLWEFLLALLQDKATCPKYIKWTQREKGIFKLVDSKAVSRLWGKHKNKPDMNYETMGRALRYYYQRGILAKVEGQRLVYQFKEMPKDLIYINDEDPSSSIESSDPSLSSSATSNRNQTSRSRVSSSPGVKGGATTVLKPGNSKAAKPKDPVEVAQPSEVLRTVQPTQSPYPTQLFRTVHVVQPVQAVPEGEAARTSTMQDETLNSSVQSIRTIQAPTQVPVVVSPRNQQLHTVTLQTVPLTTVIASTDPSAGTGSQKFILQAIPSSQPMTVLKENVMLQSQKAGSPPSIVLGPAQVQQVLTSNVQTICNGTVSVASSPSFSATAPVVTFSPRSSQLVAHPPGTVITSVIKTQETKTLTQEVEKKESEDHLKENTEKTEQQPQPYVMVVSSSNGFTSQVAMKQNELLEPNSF
Chain of HSF1 (Q00613 whole entry): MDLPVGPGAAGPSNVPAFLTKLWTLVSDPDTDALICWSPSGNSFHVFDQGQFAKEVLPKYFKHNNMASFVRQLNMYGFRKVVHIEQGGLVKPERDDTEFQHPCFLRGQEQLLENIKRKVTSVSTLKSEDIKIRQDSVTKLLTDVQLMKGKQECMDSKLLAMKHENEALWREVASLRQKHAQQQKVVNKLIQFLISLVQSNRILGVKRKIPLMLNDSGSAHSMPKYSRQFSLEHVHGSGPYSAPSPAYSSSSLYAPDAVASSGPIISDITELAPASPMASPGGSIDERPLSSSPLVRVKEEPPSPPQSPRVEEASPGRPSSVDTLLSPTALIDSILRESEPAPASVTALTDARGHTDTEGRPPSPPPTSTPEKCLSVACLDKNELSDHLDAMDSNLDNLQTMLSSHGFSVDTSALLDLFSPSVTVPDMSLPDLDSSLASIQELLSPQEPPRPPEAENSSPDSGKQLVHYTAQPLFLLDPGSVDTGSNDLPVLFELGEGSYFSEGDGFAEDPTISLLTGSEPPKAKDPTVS

As for CTACCC, the binding signal in [1] was 1.27 fold enrichment (6-mer frequency, TF over GST control); in assay [2], 1.32 fold enrichment (6-mer frequency, TF over GST control); in assay [3], 1.4 fold enrichment (6-mer frequency, TF over GST control); in assay [4], 1.36 fold enrichment (6-mer frequency, TF over GST control); in [5], 1.33 fold enrichment (6-mer frequency, TF over GST control); in [6], 1.27 fold enrichment (6-mer frequency, TF over GST control). The binding signal was 1.31 fold enrichment (6-mer frequency, TF over GST control) in assay [7]; 1.34 fold enrichment (6-mer frequency, TF over GST control) in assay [8]; 1.31 fold enrichment (6-mer frequency, TF over GST control) in assay [9]; 1.26 fold enrichment (6-mer frequency, TF over GST control) in assay [10]; 1.28 fold enrichment (6-mer frequency, TF over GST control) in [11]; 1.04 fold enrichment (6-mer frequency, TF over GST control) in assay [12]. The binding signal in [13] is 1.47 fold enrichment (6-mer frequency, TF over GST control); in assay [14] it was 1.36 fold enrichment (6-mer frequency, TF over GST control); in assay [15], 1.23 fold enrichment (6-mer frequency, TF over GST control); in assay [16], 1.29 fold enrichment (6-mer frequency, TF over GST control); in assay [17], 1.3 fold enrichment (6-mer frequency, TF over GST control); in assay [18], 1.08 fold enrichment (6-mer frequency, TF over GST control). Besides, in assay [19], the binding signal was 1.26 fold enrichment (6-mer frequency, TF over GST control).
